Measured values published in PubChem BioAssay (NCATS).
Results filed as inconclusive are left out. Activity calls are given as the source filed them. The call rests on the fitted dose curve; in most records, active means well fitted inhibition curve with a large enough effect; inconclusive means small, poorly fitted or top-dose-only effect; inactive means flat fitted curve, though single readings scatter. Where a SMILES comes first, the peptide text is derived from it. The star is where a group is joined. PhAc = O=C(Cc1ccccc1)*

Experiments:
CRL-7250 = normal cell line; assay: Cytotoxic Profiling of Annotated Libraries Using Quantitative High-Throughput Screening (AID 1296008); conditions: Five cell lines viability, CellTiter-Glo ATP luminescence, 48-72 h; max response: active compounds read low; on max response: on the % scale 0 is the no-effect control and ±100 the full control effect
Procedure, shortened: (§1)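 Cytotoxicity was measured as CellTiter-Glo ATP luminescence, read after 10 min at room temperature. Compound treatment of the cells lasted 48 or 72 hr at 37 degrees Celsius in a qHTS format.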

HEK293 = assay: as above; conditions: Five cell lines viability, CellTiter-Glo ATP luminescence, 48-72 h; max response: active compounds read low
Procedure, shortened: as §1

HaCat [1] = assay: as above; conditions: Five cell lines viability, CellTiter-Glo ATP luminescence, 48-72 h; max response: active compounds read low
Procedure, shortened: as §1

KB-3-1 = assay: as above; conditions: Five cell lines viability, CellTiter-Glo ATP luminescence, 48-72 h; max response: active compounds read low
Procedure, shortened: as §1

NIH3T3 = assay: as above; conditions: Five cell lines viability, CellTiter-Glo ATP luminescence, 48-72 h; max response: active compounds read low
Procedure, shortened: as §1

HACAT [2] = assay: qHTS assay to identify novel small-molecules to repurpose for Merkel cell carcinoma treatment (AID 1296009); conditions: MCC and control cell lines, CellTiter-Glo viability, 72 h; at 44.8 µM (top of the series) unless noted
Procedure, shortened: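 After compound transfer in DMSO, plates were kept 72 hr at 37 degree celsius. Luminescent ATP signal from CellTiter-Glo served as viability measure, normalized against DMSO and no-cell controls.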

Measured: max response
Further: nearly all actives have a fitted effect of over 60% in size.

CC1OC(OC2CCC3(C)C(CCC4(C)C3C=CC35OCC6(CCC(C)(C)CC63)CCC45C)C2(C)CO)C(OC2OC(CO)C(O)C(O)C2O)C(O)C1OC1OC(CO)C(O)C(O)C1O (stereo not given)
inactive: CRL-7250 -0.103% | HEK293 -1.62% | HaCat [1] | KB-3-1 | NIH3T3 | HACAT [2] inactive [at 9.27 µM]

COc1ccc(-n2[nH]c3c(cnc4ccccc43)c2=O)cc1
inactive: CRL-7250 1.83% | HEK293 -1.19% | HaCat [1] | KB-3-1 | NIH3T3 3.94% | HACAT [2]

CC1(C)CCC[C@]2(C)C1CC=C(CO)[C@H]2CC/C(=C/CO)CO (stereo not given in full)
inactive: CRL-7250 -11.4% | HEK293 -9.82% | HaCat [1] | KB-3-1 -0.734% | NIH3T3 1.71% | HACAT [2]

CC(O)C1CCC2C3CCC4CC(OC5OC(C(=O)O)C(O)C(O)C5O)CCC4(C)C3CCC12C (stereo not given)
inactive: CRL-7250 -11.7% | HEK293 -10.1% | HaCat [1] | KB-3-1 -9.6% | NIH3T3 -3.21% | HACAT [2]

Nc1c(-c2ccccc2)nc(Cl)c2c(O)n[nH]c(=O)c12
inactive: CRL-7250 | HEK293 -7.38% | HaCat [1] | KB-3-1 9.61% | NIH3T3 | HACAT [2]

COc1c(C)c(OCC(O)C(C)(C)O)cc2c1CNC2=O (stereo not given)
inactive: CRL-7250 2.44% | HEK293 -3.96% | HaCat [1] | KB-3-1 5.28% | NIH3T3 -1.72% | HACAT [2]

O=C(Nc1ccc(N2CCC(C(=O)N3CCOCC3)CC2)cc1)c1cnc(Oc2ccccc2)nc1
inactive: CRL-7250 -3.51% | HEK293 -17.8% | HaCat [1] | KB-3-1 -6.22% | NIH3T3 -17.6% | HACAT [2]

CCC(C)C(=O)OC[C@H]1O[C@H](O[C@H]2O[C@H](CO)[C@@H](O)[C@H](O)[C@H]2O)[C@H](O)[C@@H](O)[C@@H]1O (stereo not given in full)
inactive: CRL-7250 | HEK293 0.11% | HaCat [1] | KB-3-1 6.74% | NIH3T3 | HACAT [2] inactive [at 17.4 µM]

CC(=O)O[C@@H]1CC2C(C)(C)C(=O)C=C[C@]2(C)C2CC[C@]3(C)C(=CC(=O)[C@@H]3c3ccoc3)[C@@]21C (stereo not given in full)
inactive: CRL-7250 0.62% | HEK293 -22.3% | HaCat [1] | KB-3-1 | NIH3T3 0.533% | HACAT [2] inactive [at 17.4 µM]

COCc1c(O)c(C(=O)O)c(C)c2c1OC(=O)c1c(C)cc(O)c(CO)c1O2
inactive: CRL-7250 0.001% | HEK293 -3.82% | HaCat [1] | KB-3-1 | NIH3T3 | HACAT [2]

OCC1=C[C@@H](O)[C@@H]2C=CO[C@@H](O[C@@H]3O[C@H](CO)[C@@H](O)[C@H](O)[C@H]3O)[C@H]12
inactive: CRL-7250 -1.82% | HEK293 0.828% | HaCat [1] | KB-3-1 | NIH3T3 4.6% | HACAT [2]

CCC(C)/C=C(C)/C=C/C1=CC2=C(Cl)C(=O)C(C)(OC(C)=O)C(=O)C2=CN1C(CCCN=C(N)N)C(=O)O (stereo not given)
inactive: CRL-7250 -3.35% | HEK293 3% | HaCat [1] | KB-3-1 7.97% | NIH3T3 -0.868% | HACAT [2] inactive [at 17.4 µM]

C/C(=C\CC[C@H](CO)[C@@H]1CC[C@]2(C)C3=C(CC[C@@]12C)[C@@]1(C)CCC(=O)C(C)(C)C1CC3)C(=O)O (stereo not given in full)
inactive: CRL-7250 -4.82% | HEK293 -7.09% | HaCat [1] | KB-3-1 6.51% | NIH3T3 -2.55% | HACAT [2] inactive [at 17.4 µM]

O=C(OC[C@H]1O[C@H](O[C@]2(CO)O[C@H](CO)[C@@H](O)[C@@H]2O)[C@H](O)[C@@H](O)[C@@H]1O)c1ccc(O)cc1
inactive: CRL-7250 -3.61% | HEK293 1.1% | HaCat [1] | KB-3-1 0.316% | NIH3T3 -10.5% | HACAT [2] inactive [at 17.4 µM]

CC[C@@H]1C(=O)O[C@]23C=C[C@@H]4C(C(=O)OC)=CO[C@H](O[C@@H]12)[C@@H]43
inactive: CRL-7250 -23.4% | HEK293 -18.1% | HaCat [1] | KB-3-1 -9.89% | NIH3T3 1.97% | HACAT [2]

O=C(/C=C/c1ccc(O)cc1)O[C@H]1[C@H](OC2CCCCC2O)O[C@H](CO)[C@@H](O)[C@@H]1O (stereo not given in full)
inactive: CRL-7250 -2.64% | HEK293 2.98% | HaCat [1] | KB-3-1 5.56% | NIH3T3 | HACAT [2] inactive [at 17.4 µM]

CC1(C)O[C@H]2CC(=O)OC[C@@]23C1=C(O)C(=O)[C@]1(C)C3CC[C@@]2(C)[C@H](c3ccoc3)OC(=O)[C@H]3O[C@]321 (stereo not given in full)
inactive: CRL-7250 | HEK293 1.52% | HaCat [1] | KB-3-1 | NIH3T3 | HACAT [2] inactive [at 17.4 µM]

C/C1=C\CC(C)(C)/C=C/C/C(C(=O)O)=C/CC1
inactive: CRL-7250 -3% | HEK293 -13.3% | HaCat [1] | KB-3-1 -12.2% | NIH3T3 | HACAT [2]

CCOC(=O)CNC(=O)[C@@H]1CCCN1C(=O)Cc1ccccc1 (PhAc-Pro-Gly-OEt)
inactive: CRL-7250 -0.853% | HEK293 4.73% | HaCat [1] | KB-3-1 5.86% | NIH3T3 -14.5% | HACAT [2]

CC(=O)OC1C(CO)OC(O[C@H]2[C@H](OC(=O)[C@]34CCC(C)(C)C[C@H]3C3=CCC5[C@@]6(C)CC[C@H](O[C@@H]7O[C@H](C(=O)O)[C@@H](O)[C@H](O[C@@H]8OC[C@@H](O)[C@H](O)[C@H]8O)[C@H]7O[C@@H]7O[C@H](CO)[C@H](O)[C@H](O)[C@H]7O)[C@@](C)(C=O)C6CC[C@@]5(C)[C@]3(C)C[C@H]4O)O[C@H](C)[C@H](OC3OC(C)C(OC4OCC(O)C(O)C4O)C(O)C3O)[C@@H]2O)C(O)C1O (stereo not given in full)
inactive: CRL-7250 -0.582% | HEK293 -1.35% | HaCat [1] | KB-3-1 | NIH3T3 | HACAT [2] inactive [at 9.27 µM]

O=C(/C=C/c1ccc(O)cc1)OCC1OC(O)C(OC2OC(CO)C(O)C(O)C2O)C(O)C1O (stereo not given)
inactive: CRL-7250 | HEK293 -3.95% | HaCat [1] | KB-3-1 8.27% | NIH3T3 3.74% | HACAT [2] inactive [at 17.4 µM]

CCC1OC(=O)C(C)CC(C)C(=O)/C(C)=C/C(C)C(=O)/C=C/C1(C)O (stereo not given)
inactive: CRL-7250 | HEK293 -3.54% | HaCat [1] | KB-3-1 8.38% | NIH3T3 | HACAT [2]

C=C1CC2C3(C)C(O)CC(=O)C(C)(C)C3C(O)C(OC(C)=O)C2(C)C2C(=O)OC(C)(C(=O)OC)C(=O)C12C (stereo not given)
inactive: CRL-7250 | HEK293 -2.76% | HaCat [1] | KB-3-1 | NIH3T3 -16.8% | HACAT [2] inactive [at 17.4 µM]

C=C1CCC2(C(=O)OC3OC(CO)C(O)C(O)C3O)CCC3(C)C(=CCC4C5(C)CCC(OC6OC(CO)C(OC7OC(C)C(O)C(O)C7O)C(OC7OCC(O)C(O)C7O)C6O)C(C)(C)C5CCC43C)C2C1 (stereo not given)
inactive: CRL-7250 4.25% | HEK293 -4.7% | HaCat [1] | KB-3-1 3.47% | NIH3T3 -2.38% | HACAT [2] inactive [at 9.27 µM]

CSCC[C@H](NC(=O)[C@H](CO)NC(=O)[C@H](CCC(=O)O)NC(C)=O)C(=O)N[C@H](C=O)CC(=O)O (Ac-ESMD-aldehyde)
inactive: CRL-7250 3.88% | HEK293 0.953% | HaCat [1] | KB-3-1 2.69% | NIH3T3 -20.7% | HACAT [2] inactive [at 9.27 µM]

O=C(Nc1ccccc1)Nc1ccc(-c2ccc(C(=O)C3CCCC3C(=O)O)cc2)cc1 (stereo not given)
inactive: CRL-7250 -3.37% | HEK293 -9.05% | HaCat [1] | KB-3-1 | NIH3T3 | HACAT [2]

COc1cc(C)c(C(=O)O[C@@H]2[C@H](O)[C@@H](CO)O[C@H]2n2ccc(=O)[nH]c2=O)c(OC)c1
inactive: CRL-7250 | HEK293 3.08% | HaCat [1] | KB-3-1 | NIH3T3 2.52% | HACAT [2] inactive [at 17.4 µM]

COc1cc(CCCO)ccc1O[C@@H]1O[C@H](CO)[C@@H](O)[C@H](O)[C@H]1O
inactive: CRL-7250 | HEK293 0.679% | HaCat [1] | KB-3-1 | NIH3T3 -1.2% | HACAT [2]

O=C(O)C1(c2ccc(-c3ccc(Cl)c(Cl)c3)c(F)c2)CC1
inactive: CRL-7250 2.78% | HEK293 -11.7% | HaCat [1] | KB-3-1 -5.77% | NIH3T3 | HACAT [2]

O=C(C[C@@H]1C(C(=O)O)=CO[C@@H](O[C@@H]2O[C@H](CO)[C@@H](O)[C@H](O)[C@H]2O)/C1=C\CO)OCCc1ccc(O)c(O)c1
inactive: CRL-7250 -2.34% | HEK293 2.23% | HaCat [1] | KB-3-1 9.2% | NIH3T3 | HACAT [2] inactive [at 17.4 µM]

COC(=O)[C@]1(Cc2ccc(O)c(CC=C(C)C)c2)OC(=O)C(O)=C1c1ccc(O)cc1
inactive: CRL-7250 1.22% | HEK293 3.25% | HaCat [1] | KB-3-1 | NIH3T3 0.954% | HACAT [2] inactive [at 17.4 µM]

CC1=C2CC(O)(C(C)(C)O)C(O[C@@H]3O[C@H](CO)[C@@H](O)[C@H](O)[C@H]3O)CC(C)C2CC1=O (stereo not given in full)
inactive: CRL-7250 2.9% | HEK293 -24.8% | HaCat [1] | KB-3-1 7.73% | NIH3T3 | HACAT [2] inactive [at 17.4 µM]

CC(C)N(CCCNC(=O)Nc1ccc(C(C)(C)C)cc1)C[C@H]1O[C@@H](n2ccc3c(N)ncnc32)[C@H](O)[C@@H]1O
inactive: CRL-7250 1.45% | HEK293 -23.8% | HaCat [1] | KB-3-1 -3.09% | NIH3T3 -13.2% | HACAT [2]

COc1cc(C2CC(=O)Nc3c2cc(Br)c2ccccc32)cc(OC)c1OC (stereo not given)
inactive: CRL-7250 | HEK293 1.49% | HaCat [1] | KB-3-1 | NIH3T3 | HACAT [2]

CC(C)CC(c1c(O)c(C=O)c(O)c(C=O)c1O)C1CCC(C)(O)C2CC(C(C)(C)O)CCC12C (stereo not given)
inactive: CRL-7250 -4.35% | HEK293 -7.48% | HaCat [1] | KB-3-1 | NIH3T3 0.233% | HACAT [2] inactive [at 17.4 µM]
